Results: PubChem BioAssay AID430 (Sanford-Burnham Center for Chemical Genomics, 2006)
Screen size: about 63,000 compounds; about 1,100 (1.7%) were called active. The list comes from a sample in which actives are over-represented; it also holds similar structures and randomly drawn compounds. Entries with a potency or affinity are not part of this list. A number with no mark means an inactive call. Cut-off read from the data, not from the text of the source: active = cytotoxicity above about 50%; inactive = the rest.

Assay: cytotoxicity in HPDE-C7 cells, cell-based, fluorescence, HTS (AID 430);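 note: cells exposed to compound for 48 hours before viability readout; 0% = vehicle and 100% = reference cytotoxic drug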
Conditions: HPDE-C7 pancreatic duct cells viability, at 10 µM, active compounds read high
Work on `CCn1c(CSc2nccn2C)nc2cc(C(=O)O)ccc21` yielded a cytotoxicity of 2.6%. `CC1CCN(c2nc3ccccc3nc2C(C#N)S(=O)(=O)c2ccccc2)CC1` (configuration not stated) showed a cytotoxicity of 12.4%. With `Cc1ccc(-c2csc3ncn(/N=C/N(C)C)c(=O)c23)o1` the cytotoxicity was -6.4%. Compound `CCOC(=O)C1=C(N)n2c(s/c(=C\c3ccco3)c2=O)=C(C(=O)OC(C)C)C1c1ccco1` (configuration not stated) has a cytotoxicity of -11.9%. `CCN1CCN(Cc2cc(=O)oc3cc(C)cc(C)c23)CC1` showed a cytotoxicity of 2.1%. `O=C(Cc1cn2ccsc2n1)Nc1nc2c(s1)CCCC2` gave a cytotoxicity of 6.8%. Compound `O=C(Cn1c(CO)nc2ccccc21)Nc1cc(C(F)(F)F)ccc1N1CCOCC1` has a cytotoxicity of 5.6%. For `CC1(C)CC(=O)C=C(Nc2cccc(O)c2)C1`, the cytotoxicity was 1.7%. Compound `Cn1cc(S(=O)(=O)Cc2ccc(F)cc2)c2ccccc21` has a cytotoxicity of 8.8%. For `Fc1ccc(Br)cc1C1C=C(c2cccnc2)Nc2ncnn21` (configuration not stated), the cytotoxicity was 16.3%. `COc1ccc(-c2cnc(SCC(=O)Nc3cc(C)on3)n2Cc2ccco2)cc1` showed a cytotoxicity of -8.9%. `Cc1cc(C)c2[nH]c(=O)c(CN(Cc3ccc4c(c3)OCO4)Cc3nnnn3C3CCCC3)cc2c1` showed a cytotoxicity of 14.9%. Work on `O=C(CSc1n[nH]c(-c2ccccc2)n1)c1ccc(O)c(O)c1` yielded a cytotoxicity of -0.1%. For `COCCNC(=O)c1c(N)n(CCCn2ccnc2)c2nc3ccccc3nc12`, the cytotoxicity was 7%. For `CCOC(=O)c1sc2nc(NC(=O)C3CCCCC3)sc2c1C`, the cytotoxicity was 66.7% (active). With `COc1ccc(CN(CCCN2CCOCC2)S(=O)(=O)N(C)C)cc1OC` the cytotoxicity was -7.2%. Compound `COc1ccccc1N(CC(=O)Nc1ccc2c(c1)OCO2)S(=O)(=O)c1ccccc1` has a cytotoxicity of 7.5%. Work on `CCOc1ccc(CN(CCO)CCO)cc1C(=O)OC` yielded a cytotoxicity of -17%. Work on `N#C/C(C(=O)NCc1ccccc1)=C1\SC(CCO)C(=O)N1c1ccccc1` (configuration not stated) yielded a cytotoxicity of 10.7%. For `CN1/C(=C/C(=O)c2nc(S(C)(=O)=O)ncc2Cl)C(C)(C)c2ccccc21`, the cytotoxicity was 110% (active). In the case of `CCSc1nnc(NC(=O)CSc2nnc(Cc3cccn3C)n2-c2ccc(F)cc2)s1`, the cytotoxicity is reported as 65.6% (active). In the case of `Cc1ccc(CS(=O)(=O)CCC(=O)NCCN2CCCCC2C)cc1` (configuration not stated), the cytotoxicity is reported as 7.5%. With `COc1ccccc1NC(=O)CN1CCC(n2nnc3cc(F)ccc32)CC1` the cytotoxicity was -8.8%. Work on `CCOc1ccc(S(=O)(=O)Nc2cccnc2)cc1` yielded a cytotoxicity of -3.5%. Compound `O=c1oc2ccccc2c2c1ncn2-c1ccccc1` has a cytotoxicity of -17.3%. In the case of `CCCCS(=O)(=O)/C=C\C1C2C=CC(C2)C1S(=O)(=O)CCCC` (configuration not stated), the cytotoxicity is reported as -10.1%. In the case of `CCOc1ccc(-c2nnn(CC(=O)Nc3cc(OC)ccc3OC)n2)cc1OCC`, the cytotoxicity is reported as 69.5% (active). In the case of `CC(C)(C)C1CCC2(CC1)C(C#N)=C(SCC(=O)NC1CCCCC1)NC(=O)C2C#N` (configuration not stated), the cytotoxicity is reported as 58.7% (active). `COc1ccc(N2CCN(C(=O)c3ccc(S(=O)(=O)N4CCOCC4)cc3)CC2)cc1` showed a cytotoxicity of 3.1%. With `Cc1nn(C(C)(C)C)c(OC(=O)c2cccs2)c1S(=O)(=O)c1ccccc1` the cytotoxicity was 54.2% (active). Work on `CC1CCN(CCCNC(=O)C2CCN(S(=O)(=O)N3CCCCC3)CC2)CC1` yielded a cytotoxicity of -11.8%. `COc1ccc(CCNC(=O)CSc2nnnn2Cc2ccc3c(c2)OCO3)cc1OC` showed a cytotoxicity of -16.4%. Compound `CCOC(=O)c1ccc(N=c2sc(C(=O)OC)cc(=O)n2CCCN2CCOCC2)cc1` has a cytotoxicity of -17.7%. In the case of `CCc1nnc(NC(=O)CCN2C(=O)c3ccccc3S2(=O)=O)s1`, the cytotoxicity is reported as -4.2%. Compound `CC(C)Cc1ccc(C#N)c(SCC(N)=O)n1` has a cytotoxicity of -5.5%. Work on `CC1(C)Cc2ccccc2-c2nc(NCCO)n(-c3ccccc3)c(=O)c21` yielded a cytotoxicity of -0.1%. `O=C(Nc1cc(C(F)(F)F)ccc1N1CCOCC1)c1ccco1` gave a cytotoxicity of 1.1%. With `O=C(Nc1ccncc1)C1CCCN(S(=O)(=O)c2cccc3cccnc23)C1` (configuration not stated) the cytotoxicity was 53.3% (active). Work on `Cc1ccc(Nc2nc(CSc3nnnn3-c3ccccc3)cc(=O)[nH]2)cc1` yielded a cytotoxicity of 12%. Work on `CCn1c2ccccc2c2nnc(SCCCn3c(=O)[nH]c4ccccc43)nc21` yielded a cytotoxicity of -2.7%. Work on `C=CCn1cnc2c(c1=O)c1nc3ccccc3nc1n2/N=C/c1cccc(OC)c1OC` yielded a cytotoxicity of 46.6%. In the case of `COc1ccc(-c2n[nH]c(C)c2-c2ccc(Cl)cc2)c(O)c1OC`, the cytotoxicity is reported as -29.4%. With `Cc1cccc(N2CCN(C(=O)c3ccncc3)CC2)c1C` the cytotoxicity was 34.4%. Work on `COC(=O)Cc1cc(=O)n(-c2ccccc2)[nH]1` yielded a cytotoxicity of -18.7%. For `CCOc1ccc2[nH]c(=O)c(CN(CCO)C(=O)c3ccc(Br)cc3)cc2c1`, the cytotoxicity was 6.1%. Work on `COC(=O)c1sc(NC(=O)c2ccco2)nc1C` yielded a cytotoxicity of -3.5%. Compound `O=C(O)C1CC(=O)N(c2ccc(F)c(F)c2)C1` (configuration not stated) has a cytotoxicity of -4.7%. For `CC1CC(C)CN(C(=O)c2cn(C)c3ccc(S(=O)(=O)N(C)C)cc3c2=O)C1` (configuration not stated), the cytotoxicity was 0.8%. Compound `O=C(O)c1cccc(S(=O)(=O)Nc2ccc3oc(=O)sc3c2)c1` has a cytotoxicity of 1.3%. `CC(C)CC(OC(=O)c1ccco1)C(=O)NC1CCCCC1` (configuration not stated) showed a cytotoxicity of -5.1%. In the case of `CCC1CCCCN1S(=O)(=O)c1ccc(C(=O)Nc2nnc(-c3ccccc3Cl)o2)cc1` (configuration not stated), the cytotoxicity is reported as 67.6% (active). Work on `COC(=O)c1ccc(NC(=O)C2CCCN2S(=O)(=O)c2ccc(F)cc2)cc1` (configuration not stated) yielded a cytotoxicity of 2.5%. In the case of `Cc1ccc(NC(=O)CN2C(=O)NC(Cc3ccccc3)C2=O)cc1` (configuration not stated), the cytotoxicity is reported as -48.1%. With `CCNC(=O)N1C(=O)C2(OCCO2)c2ccccc21` the cytotoxicity was -15.9%. In the case of `CCc1nnc(NC(=O)c2cccc(OC)c2)s1`, the cytotoxicity is reported as -1.7%. Compound `CCN(CC)c1ccc(-c2nn3c(-c4cccnc4)nnc3s2)cc1` has a cytotoxicity of 43.2%. `CCn1c(SCC(=O)N2CCCCC2)nnc1-c1ccc(S(=O)(=O)N2CCN(C)CC2)cc1` gave a cytotoxicity of -22%. For `O=C(CSc1ncn(-c2ccccc2)n1)Nc1nc2ccccc2s1`, the cytotoxicity was 9.1%. `COc1ccc(-c2noc(-c3ccccc3Cl)n2)cc1OC` gave a cytotoxicity of 0.6%. For `O=C(Nc1ccccc1-c1nc2ccccc2o1)c1ccc2c(c1)OCCO2`, the cytotoxicity was 77.2% (active). `CCCCCCn1c(SCC(=O)OC)nc2c1c(=O)[nH]c(=O)n2C` gave a cytotoxicity of 3.9%. In the case of `COc1ccc(OC)c(NC(=O)c2cc3n(n2)C(C(F)(F)F)CC(c2ccc4c(c2)OCO4)N3)c1` (configuration not stated), the cytotoxicity is reported as 44.5%. For `Cc1cccc(-n2c(SCC(=O)Nc3nonc3C)nnc2-c2ccoc2C)c1`, the cytotoxicity was -16.1%. `Cc1nn(-c2ccccc2)c2c1C1(C(=O)N(C)c3ccccc31)N(c1ccccc1)C(=O)N2` (configuration not stated) gave a cytotoxicity of -21.2%. For `CCOc1ccc(-c2[nH]ncc2Oc2ccccc2OCC)c(O)c1`, the cytotoxicity was 53.9% (active). In the case of `CCOc1ccccc1C1CC(=O)NC2=C1C(=O)CC(C)(C)C2` (configuration not stated), the cytotoxicity is reported as 9.7%. For `COC(=O)CC(=O)CSc1nc2c(cc1C#N)CCC2`, the cytotoxicity was 76.1% (active). In the case of `CC12CCC(C(N)=O)(c3nc4ccccc4nc31)C2(C)C` (configuration not stated), the cytotoxicity is reported as -7.6%. With `C=CCn1cnc2c(c1=O)c1nc3ccccc3nc1n2/N=C/c1cccc(OC)c1` the cytotoxicity was 48.5%. Work on `CCCCCC(=O)N1CCN(c2ccc(C(C)=O)cc2F)CC1` yielded a cytotoxicity of -3.3%. With `Cc1ccccc1S(=O)(=O)Cc1ccc(C(=O)N2CCN(C3CCCCC3)CC2)o1` the cytotoxicity was -7%. Compound `CC(C)c1nnc(NC(=O)c2c(O)c3cccc4c3n(c2=O)CCC4)s1` has a cytotoxicity of 46.3%. `O=C(O)C1CCN(c2nc(-c3ccccc3)nc3c2oc2ccccc23)CC1` showed a cytotoxicity of 23.4%. `CN1CCN(C(CNS(=O)(=O)c2ccc(Cl)cc2)c2cccnc2)CC1` (configuration not stated) showed a cytotoxicity of 2.1%. Work on `C=CCSC1=C(C#N)C(c2ccccc2Cl)CC(=O)N1` (configuration not stated) yielded a cytotoxicity of -33.8%. Work on `COc1ccc(Cl)cc1NC(=O)Cn1c(=O)n2nc(C)nc2c2ccccc21` yielded a cytotoxicity of 7.2%. For `O=c1[nH]c(NCCO)nc2c1C1(CCCCC1)Cc1ccccc1-2`, the cytotoxicity was 13.1%. `Fc1ccc(-n2c(-c3ccco3)nc3nc4ccccc4nc32)cc1` gave a cytotoxicity of -1.1%. In the case of `COc1ccc(C2CC(c3ccccc3)Nc3nc(NC(=O)c4cccs4)nn32)cc1` (configuration not stated), the cytotoxicity is reported as -3.4%. In the case of `Cc1nnc2n1N=CC=C(c1ccccc1)S2`, the cytotoxicity is reported as 57.5% (active). Work on `Cc1c(C(=O)O)[nH]c2c1C(=O)CC(c1ccccc1)C2` (configuration not stated) yielded a cytotoxicity of -12.1%. For `CCOc1ccccc1NC(=O)CCn1c(=O)oc2ccccc21`, the cytotoxicity was 0.7%. With `CC1=CC(C)(C)N2C(=O)C3(C(C#N)=C(N)Oc4cc(O)ccc43)c3cccc1c32` (configuration not stated) the cytotoxicity was 68.4% (active). `CC(C)(O)c1cc(=O)sc2nc3ccccc3n12` showed a cytotoxicity of -13.4%. `Cc1nn(CC(=O)NCc2ccccc2)c(=O)c2ccccc12` gave a cytotoxicity of -4.9%. `CCc1nnc(NC(=O)c2c(O)c3cccc4c3n(c2=O)CC4)s1` gave a cytotoxicity of 34.5%. In the case of `CCOc1ccc(-c2[nH]ncc2Oc2cccc(OC)c2)c(O)c1`, the cytotoxicity is reported as 55.5% (active). With `O=C(c1ccc2ccccc2c1)N1CCN(c2ccc(O)cc2)CC1` the cytotoxicity was 50.3% (active). `O=C(CSc1nnnn1C1CCCCC1)NCc1ccc2c(c1)OCO2` showed a cytotoxicity of 3.2%. In the case of `COc1ccc(-c2oc3ncn4nc(COc5ccccc5)nc4c3c2-c2ccc(OC)cc2)cc1`, the cytotoxicity is reported as 54.9% (active). `COC(=O)CNC(=O)COC(=O)C(Cc1ccccc1)NC(=O)c1ccco1` (configuration not stated) gave a cytotoxicity of 6%. For `COc1ccc(OC)c(NC(=O)c2cc(-c3ccc(C)cc3O)n[nH]2)c1`, the cytotoxicity was -13.3%.
